CYP2C19 act: human CYP2C19 activators, primary screen, biochemical, luminescence; Cytochrome P450 2C19 (Homo sapiens), P33261; recombinant CYP2C19, luciferin-H EGE luminescence; active compounds read high; 0 = fully inhibited enzyme, 1 = untreated enzyme; activation factor at 5 µM; 96,000 tested, under 10 active; AID 1025, 2008;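 active means activation factor of at least 2 at 5 µM in the primary screen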
CYP2C9 inhib: blockers of cytochrome P450 2C9 activity – biochemical, luminescence, ADME assay, primary screen. P11712. CYP2C9 Supersomes, luciferin-H conversion. inhibition, % at 5 µM. actives 20% (n = 96,000). AID 777, 2007;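 active means blocking of liver enzyme CYP2C9 beyond about 50% at 5 µM, limit read from the data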
Target sequence (P11712 whole entry, looked up): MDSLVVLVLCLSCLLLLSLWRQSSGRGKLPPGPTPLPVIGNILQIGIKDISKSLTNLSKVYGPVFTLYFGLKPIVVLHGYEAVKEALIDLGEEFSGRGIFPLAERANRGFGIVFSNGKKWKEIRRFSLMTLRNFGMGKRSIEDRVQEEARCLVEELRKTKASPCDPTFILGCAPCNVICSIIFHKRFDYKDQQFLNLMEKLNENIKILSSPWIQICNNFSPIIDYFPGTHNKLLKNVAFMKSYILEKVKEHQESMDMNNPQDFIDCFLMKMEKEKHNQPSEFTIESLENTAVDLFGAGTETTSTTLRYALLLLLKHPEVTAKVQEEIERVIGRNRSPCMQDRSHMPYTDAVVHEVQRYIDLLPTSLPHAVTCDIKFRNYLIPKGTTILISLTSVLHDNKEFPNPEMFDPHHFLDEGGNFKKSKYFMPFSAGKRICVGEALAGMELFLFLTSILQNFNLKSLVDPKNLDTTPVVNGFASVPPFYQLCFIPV
CYP2C9 act: human CYP2C9 activators, primary screen, biochemical, luminescence | actives 1.4% (n = 96,000) | recombinant CYP2C9, luciferin-H conversion; active compounds read high; factor 1 = untreated enzyme, 0 = blocked | activation factor at 5 µM | Cytochrome P450 2C9 (Homo sapiens), P11712;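 active means activation factor of 2 or more for CYP2C9 at a 5 µM dose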
CD11b adhes enh: enhancers of CD11b/CD18 adhesion to fibrinogen, primary screen, K562 cells, luminescence. Integrin beta-2 (Homo sapiens) + Integrin alpha-M (Homo sapiens), P05107+P11215. ATPlite luminescence. activation, % at 10 µM. actives 0.07% (n = 93,000). AID 1499, 2009;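 active means 10 µM primary screen giving 50% or more activity, confirmed by 40% or more on retest at that dose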
CYP2C19 inhib: blockers of cytochrome P450 2C19 activity – biochemical, luminescence, ADME assay, primary screen | inhibition, % at 5 µM | actives 21% (n = 96,000) | CYP2C19 Supersomes, luciferin-H EGE luminescence, 30 min | P33261 | AID 778, 2007;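 active means CYP2C19 inhibition above a set limit at 5 µM in the primary screen, cut at about 50% in these data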
Mac1 fbg inh: inhibitors of CD11b/CD18 adhesion to fibrinogen, primary screen, K562 cells, luminescence. actives 0.54% (n = 93,000). inhibition, % at 10 µM. ATPlite luminescence; Mn2+ added to activate the integrin. Integrin beta-2 (Homo sapiens) + Integrin alpha-M (Homo sapiens), P05107+P11215. AID 1497, 2009;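 active means primary inhibition of 50% or more at 10 µM, then 40% or more on retest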
A number is an active result; i = inactive; nt = no result shown. An excerpt weighted towards active compounds, which were near 28% of everything screened.

SMILES	CYP2C19 act	CYP2C9 inhib	CYP2C9 act	CD11b adhes enh	CYP2C19 inhib	Mac1 fbg inh
CCOC(=O)C1=NN(C(C)=O)C2(CC(=O)N(c3cccc(C)c3)C2=O)C1 (configuration not stated)	nt	nt	nt	i	nt	i
CCOC(=O)C1CCCN(c2c(NCCN(CC)c3ccccc3)c(=O)c2=O)C1 (configuration not stated)	i	i	i	i	68	i
CCCn1c(SCC(=O)N2CC(=O)Nc3ccccc32)nc2ccccc21	nt	nt	nt	i	nt	i
O=C(CCSc1nc(-c2ccco2)cc(C(F)(F)F)n1)N1CCCc2ccccc21	i	92	i	i	96	i
Cc1ccc2c(c1)C(C)(C)[C@]1(C)NC(=O)CCN21	i	i	i	i	i	i
Cc1nn2c(N3CCN(C4CCCC4)CC3)cc(C(C)(C)C)nc2c1-c1ccccc1	i	i	i	i	i	i
N#Cc1c(N)c(C(=O)c2ccccc2)n2c1CCCC2	i	i	i	i	66	i
CC1(C)CC(=O)C(CC2=C(O)CC(C)(C)CC2=O)=C(O)C1	i	i	i	i	86	i
CC1CCN(C(=O)CCNS(=O)(=O)c2ccccc2)CC1	i	i	i	i	54	i
COc1cccc(C2CC(c3ccc(F)cc3)Nc3nc(N)nn32)c1 (configuration not stated)	i	i	i	i	i	i
COc1ccc(S(=O)(=O)NCCSCc2cccc(C)c2)cc1Br	i	i	2.1	i	i	i
CCOC(=O)c1nc(Nc2ccc(C)cc2)c2ccccc2n1	i	66	i	i	71	i
CN(C)S(=O)(=O)c1cccc(NC(=O)c2cc3ccccc3o2)c1	i	61	i	i	i	i
N#Cc1c(Nc2ccccc2)c(C=NCCN2CCOCC2)c[nH]c1=O	i	i	i	nt	73	nt
COc1cc(/C=N/NC(N)=O)cc(Br)c1OCc1ccccc1C	i	i	i	i	i	i
Cn1c(=O)c2c(SCc3ccccn3)nc(C3CC3)nc2n(C)c1=O	i	i	i	i	i	i
O=C(CSc1nnc(Cc2ccccc2)n1-c1ccccc1)NNC(=O)Cc1ccccc1	i	i	i	i	i	i
CSCC[C@H](NC(=O)c1ccc(Cl)c([N+](=O)[O-])c1)c1nc2ccccc2[nH]1	nt	nt	nt	i	nt	i
Cc1sc2nc(C3CC3)nc(SCC(=O)N3CC(=O)Nc4ccccc43)c2c1C	i	65.6	i	nt	i	nt
Cc1c(C(=O)N2CCN(c3ccccn3)CC2)sc2ncnc(N3CCOCC3)c12	i	57.5	i	i	i	i
Cn1nc(-c2ccc(N3CCOCC3)c(NS(=O)(=O)c3ccc(Cl)cc3)c2)c2ccccc2c1=O	i	84.3	i	nt	85.5	nt
Cc1nn(-c2ccccc2)c2c1C(O)n1c(nc3ccccc31)S2 (configuration not stated)	i	58	i	i	70	i
Cc1nc2ccccc2n1CC(=O)N/N=C\C=C\c1ccccc1	i	i	i	nt	i	nt
COc1cc(NC(=O)c2ccccc2[N+](=O)[O-])ccc1NC(=O)C(C)C	nt	nt	nt	i	nt	i
O=S(=O)(NCCSc1nnc(-c2ccco2)n1-c1ccccc1)c1ccccc1	i	83	i	i	76	i
SMILES	CYP2C19 act	CYP2C9 inhib	CYP2C9 act	CD11b adhes enh	CYP2C19 inhib	Mac1 fbg inh
COC(=O)c1cc(OC)c(OC)cc1NC(=O)c1c(-c2ccccc2Cl)noc1C	i	56	i	i	i	i
Oc1ccc(/C=N/NC2=NCCCCC2)cc1	i	i	i	i	i	i
Cc1ccc(N(CC(=O)NCc2ccncc2)S(C)(=O)=O)cc1Cl	i	88.9	i	i	98.7	i
CCc1nc2cc(CC(=O)O)ccc2o1	i	i	i	nt	i	nt
CCC1CCCCN1c1nc(-c2cccc(OC)c2O)nc2ccccc12 (configuration not stated)	i	82.6	i	i	i	i
CCOc1ccc(NC(=O)CC2C(=O)N(C)C(=S)N2Cc2ccco2)cc1 (configuration not stated)	nt	nt	nt	i	nt	i
O=C(CN(C(=O)C1COc2ccccc2O1)c1ccccc1)NCC1CCCO1 (configuration not stated)	i	i	i	i	51	i
Fc1ccc(-c2nn3c(C4COc5ccccc5O4)nnc3s2)cc1 (configuration not stated)	i	i	i	i	i	i
COc1ccc(S(=O)(=O)N(CCc2ccccc2)CC(=O)O)cc1	i	64.7	i	i	52.9	i
O=C(Cc1ccc([N+](=O)[O-])cc1)Nc1ccc(O)cc1C(=O)O	nt	nt	nt	i	nt	i
COc1cccc(-c2cc(C(=O)Nc3cccc(O)c3)no2)c1	i	i	2.3	i	i	i
O=C(NCc1cccnc1)NC(C(F)(F)F)C(F)(F)F	i	i	i	i	66.4	i
CCCCc1ccc(NC(=S)Nc2cccnc2)cc1	nt	nt	nt	i	nt	i
CC(C)N(C(=O)CSc1nc2ccccc2n1-c1ccccc1)C(C)C	i	nt	nt	nt	51	nt
CCSc1nc2ccccc2n1CC(=O)OC	i	i	i	i	i	i
CC(C)Oc1ccc(CNC2CCOC(C)(C)C2)cc1 (configuration not stated)	i	i	i	i	i	i
Cc1c(NC(=O)CSc2ccccc2C(=O)Nc2cccnc2)c(=O)n(-c2ccccc2)n1C	i	i	i	i	i	i
COC(=O)c1ccc(CSc2nc(C)nc3sc(C)c(C)c23)o1	i	i	i	i	i	i
Cc1cc(C)c2oc(-c3ccc(C)c(NC(=S)NC(=O)c4cccs4)c3)nc2c1	i	i	i	nt	i	nt
O=C(NCCCN1CCOCC1)c1ccc(Br)s1	i	i	i	i	i	i
CCCCN(CC)S(=O)(=O)c1ccc(C(=O)Nc2nnc(-c3ccccc3Cl)o2)cc1	i	68.8	i	i	i	i
O=C(CSc1nnnn1-c1cccnc1)Nc1ccc(OCc2ccccc2)cc1	i	i	i	i	i	i
CCCS(=O)(=O)N1CCN(C(=O)COc2ccccc2)CC1	i	i	i	i	58.8	i
COc1cc(S(=O)(=O)n2nc(C)cc2C)c(OC)cc1Cl	i	i	i	i	83	i
CCOc1ccc(C2CC(c3cccc(C)c3)n3ncnc3N2)cc1 (configuration not stated)	i	54.4	i	i	84.8	i
CCNc1nc(SCc2ccccc2)nc(N2CCOCC2)n1	i	68	i	i	82	i

Source: PubChem (Sanford-Burnham Center for Chemical Genomics)
